According to the supplement of paper PMC10849652:
Targets with a hit are over-represented here; the source holds about 8,800 in all. About 0.5% of all pairs of compound and target were hits. Unmarked numbers belong to inactive results.

Legend:
Assay in all cases: log2 fold change, soluble protein after heating vs DMSO (PISA); higher = thermal stabilisation; K562 lysate, 10 uM; active = over 0.2 and 3.5 SD of the protein, either way, in both replicates (recomputed)
[1] = compound: CN1CC[C@H](c2c(O)cc(O)c3c(=O)cc(-c4ccccc4Cl)oc23)[C@H](O)C1 [alvocidib]
Procedure, shortened: (§1)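 A 30 min treatment with 10 μM compound was applied to crude K562 extract at 1 mg/mL protein in PBS pH 7.4 with 1 mM MgCl2. Heating for 3 min spanned 48°C-58°C, after which aliquots were pooled, adjusted to 0.5% NP-40 at 4°C and spun at 21,000xg for 90 min. TMTpro 16plex LC-MS/MS of the supernatant, with channel sums equalised, gave values recorded as log-two fold change in thermal stability against solvent controls, from duplicates.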

[2] = compound: CN1CCc2c(c3ccccc3n2Cc2ccc(C(=O)NO)cc2)C1 [Tubastatin A]
Procedure, shortened: as §1

[3] = compound: CNC(=O)C1=CC=CC=C1NC2=NC(=NC=C2Cl)NC3=C(C=C(C=C3)N4CCOCC4)OC
Procedure, shortened: as §1

[4] = compound: CNC(=O)c1ccc(Nc2ncc(C(F)(F)F)c(NCc3nccnc3N(C)S(C)(=O)=O)n2)cc1 [defactinib]
Procedure, shortened: as §1

[5] = compound: CNc1nc(-c2ccc3c(N)n[nH]c3c2)cc(N2C[C@@H](C(=O)NC3CCCCC3)CC[C@H]2C)n1
Procedure, shortened: as §1

[6] = compound: COC(=O)N[C@@H](C)CNc1nccc(-c2cn(C(C)C)nc2-c2cc(Cl)cc(NS(C)(=O)=O)c2F)n1 [encorafenib]
Procedure, shortened: as §1

[7] = compound: COC(=O)[C@H](CCSC)NC(=O)C1=C(C=C(C=C1)NC[C@H](CS)N)C2=CC=CC=C2
Procedure, shortened: as §1

[8] = compound: COc1cc(Nc2ncc3c(n2)-c2ccc(Cl)cc2C(c2c(F)cccc2OC)=NC3)ccc1C(=O)O [alisertib]
Procedure, shortened: as §1

[9] = compound: COc1cc2nc(-c3cc(F)ccc3O)nc(N[C@@H]3CNC[C@H]3C(C)(C)O)c2cc1OC
Procedure, shortened: as §1

[10] = compound: COc1cc2ncnc(Nc3ccc(F)c(Cl)c3)c2cc1OCCCN1CCOCC1 [gefitinib]
Procedure, shortened: as §1

[11] = compound: CS(=O)(=O)CCNCc1ccc(-c2ccc3ncnc(Nc4ccc(OCc5cccc(F)c5)c(Cl)c4)c3c2)o1 [lapatinib]
Procedure, shortened: as §1

[12] = compound: CS(=O)(=O)N1CCN(Cc2cc3nc(-c4cccc5[nH]ncc45)nc(N4CCOCC4)c3s2)CC1 [pictilisib]
Procedure, shortened: as §1

[13] = compound: C[C@@H](Oc1cc(-c2cnn(C3CCNCC3)c2)cnc1N)c1c(Cl)ccc(F)c1Cl [crizotinib]
Procedure, shortened: as §1

[14] = compound: C[C@H](C1=CC=C(C=C1)C(=O)NC2=C3C=CNC3=NC=C2)N
Procedure, shortened: as §1

[15] = compound: C[C@H](Nc1ncnc2nc[nH]c12)c1cc2cccc(Cl)c2c(=O)n1-c1ccccc1 [duvelisib]
Procedure, shortened: as §1

[16] = compound: Cc1cc(Nc2cc(CN3CCOCC3)c3nc(C)c(Cc4ccc(Cl)cc4F)n3n2)n[nH]1 [gandotinib]
Procedure, shortened: as §1

[17] = compound: Cc1cc(Nc2cc(N3CCN(C)CC3)nc(Sc3ccc(NC(=O)C4CC4)cc3)n2)n[nH]1 [tozasertib]
Procedure, shortened: as §1

[18] = compound: Cc1ccc(-n2nc(C(C)(C)C)cc2NC(=O)Nc2ccc(OCCN3CCOCC3)c3ccccc23)cc1 [doramapimod]
Procedure, shortened: as §1

[19] = compound: Cc1ccc(NC(=O)c2ccc(CN3CC[C@H](N(C)C)C3)c(C(F)(F)F)c2)cc1Nc1nccc(-c2cncnc2)n1 [bafetinib]
Procedure, shortened: as §1

[20] = compound: Cc1cccc(CC(=O)N2CCc3c2ccc(-c2cn(C)c4ncnc(N)c24)c3F)n1
Procedure, shortened: as §1

UniProt O75521, sequence (O75521 whole entry, looked up): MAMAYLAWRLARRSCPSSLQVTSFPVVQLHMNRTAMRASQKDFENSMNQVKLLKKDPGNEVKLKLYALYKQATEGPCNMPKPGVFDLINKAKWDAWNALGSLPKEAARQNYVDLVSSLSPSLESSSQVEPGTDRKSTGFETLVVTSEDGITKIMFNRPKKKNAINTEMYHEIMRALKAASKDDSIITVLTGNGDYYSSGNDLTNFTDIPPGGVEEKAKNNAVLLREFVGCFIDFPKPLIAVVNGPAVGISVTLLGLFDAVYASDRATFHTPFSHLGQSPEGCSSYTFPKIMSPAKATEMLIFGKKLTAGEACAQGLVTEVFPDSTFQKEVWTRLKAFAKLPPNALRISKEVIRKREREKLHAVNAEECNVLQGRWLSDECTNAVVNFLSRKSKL
UniProt P62942, sequence (P62942 whole entry, looked up): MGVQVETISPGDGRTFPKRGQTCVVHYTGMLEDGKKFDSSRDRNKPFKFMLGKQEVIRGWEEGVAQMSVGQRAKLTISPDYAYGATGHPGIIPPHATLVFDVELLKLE
UniProt O14893, sequence (O14893 whole entry, looked up): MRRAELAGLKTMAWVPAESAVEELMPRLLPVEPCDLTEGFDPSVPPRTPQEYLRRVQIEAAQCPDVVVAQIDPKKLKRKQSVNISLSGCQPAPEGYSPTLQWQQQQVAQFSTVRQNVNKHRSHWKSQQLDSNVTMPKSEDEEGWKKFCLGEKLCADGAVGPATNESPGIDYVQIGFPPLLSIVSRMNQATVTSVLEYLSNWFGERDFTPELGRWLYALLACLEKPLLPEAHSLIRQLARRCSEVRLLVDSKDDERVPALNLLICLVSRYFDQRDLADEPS
UniProt Q13011, sequence (Q13011 whole entry, looked up): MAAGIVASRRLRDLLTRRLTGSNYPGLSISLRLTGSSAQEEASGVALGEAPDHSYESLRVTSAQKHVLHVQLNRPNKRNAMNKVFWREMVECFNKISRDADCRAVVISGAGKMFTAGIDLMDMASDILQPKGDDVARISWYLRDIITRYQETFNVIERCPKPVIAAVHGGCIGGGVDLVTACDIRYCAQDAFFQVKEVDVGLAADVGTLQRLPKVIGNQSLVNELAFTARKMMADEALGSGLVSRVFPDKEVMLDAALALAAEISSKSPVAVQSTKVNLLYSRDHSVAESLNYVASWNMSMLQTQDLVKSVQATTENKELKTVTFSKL
UniProt P04406, sequence (P04406 whole entry, looked up): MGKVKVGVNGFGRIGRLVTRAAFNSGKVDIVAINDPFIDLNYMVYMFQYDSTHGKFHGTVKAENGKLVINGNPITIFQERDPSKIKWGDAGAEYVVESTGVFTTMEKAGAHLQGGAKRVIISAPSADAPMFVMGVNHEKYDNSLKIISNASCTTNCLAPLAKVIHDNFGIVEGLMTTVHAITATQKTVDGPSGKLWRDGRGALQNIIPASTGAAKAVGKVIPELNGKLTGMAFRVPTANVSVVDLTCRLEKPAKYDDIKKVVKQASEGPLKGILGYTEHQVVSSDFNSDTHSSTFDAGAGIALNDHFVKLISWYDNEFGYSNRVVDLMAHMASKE
UniProt O94905, sequence (O94905 whole entry, looked up): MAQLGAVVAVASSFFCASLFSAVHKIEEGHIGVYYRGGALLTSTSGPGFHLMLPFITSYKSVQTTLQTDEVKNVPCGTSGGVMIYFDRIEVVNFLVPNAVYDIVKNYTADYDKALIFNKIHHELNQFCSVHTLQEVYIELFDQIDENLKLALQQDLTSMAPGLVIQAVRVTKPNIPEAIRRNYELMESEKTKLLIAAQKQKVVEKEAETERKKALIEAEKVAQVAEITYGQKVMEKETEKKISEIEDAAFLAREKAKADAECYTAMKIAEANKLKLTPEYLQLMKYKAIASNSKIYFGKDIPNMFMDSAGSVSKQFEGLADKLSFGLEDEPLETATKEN
UniProt Q8WWZ3, sequence (Q8WWZ3 whole entry, looked up): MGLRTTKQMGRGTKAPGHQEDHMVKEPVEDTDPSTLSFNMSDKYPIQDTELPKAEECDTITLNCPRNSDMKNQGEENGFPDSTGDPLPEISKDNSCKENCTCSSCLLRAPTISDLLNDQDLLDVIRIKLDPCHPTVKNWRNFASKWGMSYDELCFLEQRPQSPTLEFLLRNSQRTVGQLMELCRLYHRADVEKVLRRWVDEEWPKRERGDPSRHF
UniProt O14526, sequence (O14526 whole entry, looked up): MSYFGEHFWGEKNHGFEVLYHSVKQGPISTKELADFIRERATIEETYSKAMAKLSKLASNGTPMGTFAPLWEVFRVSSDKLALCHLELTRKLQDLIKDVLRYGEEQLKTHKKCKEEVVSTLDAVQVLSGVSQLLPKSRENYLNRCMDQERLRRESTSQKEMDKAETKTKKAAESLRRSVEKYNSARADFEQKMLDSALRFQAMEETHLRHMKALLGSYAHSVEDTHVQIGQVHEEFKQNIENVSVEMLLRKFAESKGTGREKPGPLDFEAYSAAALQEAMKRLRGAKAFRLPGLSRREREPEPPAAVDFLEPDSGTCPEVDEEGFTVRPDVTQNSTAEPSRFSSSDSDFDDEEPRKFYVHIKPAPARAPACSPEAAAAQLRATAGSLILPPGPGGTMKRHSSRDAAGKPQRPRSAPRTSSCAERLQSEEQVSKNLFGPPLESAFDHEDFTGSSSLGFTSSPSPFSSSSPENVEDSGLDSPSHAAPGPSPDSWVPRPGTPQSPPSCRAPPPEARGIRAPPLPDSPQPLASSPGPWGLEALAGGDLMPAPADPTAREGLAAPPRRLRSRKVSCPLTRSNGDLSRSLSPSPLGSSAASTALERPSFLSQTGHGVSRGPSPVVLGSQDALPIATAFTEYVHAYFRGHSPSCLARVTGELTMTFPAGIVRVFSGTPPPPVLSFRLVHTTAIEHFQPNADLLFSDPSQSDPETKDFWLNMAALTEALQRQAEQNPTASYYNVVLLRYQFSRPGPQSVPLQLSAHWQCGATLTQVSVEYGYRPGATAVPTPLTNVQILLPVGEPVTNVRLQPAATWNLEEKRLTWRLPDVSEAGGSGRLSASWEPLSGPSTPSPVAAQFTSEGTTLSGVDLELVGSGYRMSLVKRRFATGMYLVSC
UniProt P0DPD7, sequence (P0DPD7 whole entry, looked up): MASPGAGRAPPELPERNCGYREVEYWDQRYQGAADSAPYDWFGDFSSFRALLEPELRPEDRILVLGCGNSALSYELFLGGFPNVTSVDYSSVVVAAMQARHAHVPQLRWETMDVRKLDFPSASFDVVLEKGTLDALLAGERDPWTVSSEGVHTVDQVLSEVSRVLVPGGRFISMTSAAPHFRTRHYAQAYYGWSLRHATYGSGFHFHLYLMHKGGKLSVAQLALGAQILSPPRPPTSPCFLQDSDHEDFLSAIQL
UniProt P51116, sequence (P51116 whole entry, looked up): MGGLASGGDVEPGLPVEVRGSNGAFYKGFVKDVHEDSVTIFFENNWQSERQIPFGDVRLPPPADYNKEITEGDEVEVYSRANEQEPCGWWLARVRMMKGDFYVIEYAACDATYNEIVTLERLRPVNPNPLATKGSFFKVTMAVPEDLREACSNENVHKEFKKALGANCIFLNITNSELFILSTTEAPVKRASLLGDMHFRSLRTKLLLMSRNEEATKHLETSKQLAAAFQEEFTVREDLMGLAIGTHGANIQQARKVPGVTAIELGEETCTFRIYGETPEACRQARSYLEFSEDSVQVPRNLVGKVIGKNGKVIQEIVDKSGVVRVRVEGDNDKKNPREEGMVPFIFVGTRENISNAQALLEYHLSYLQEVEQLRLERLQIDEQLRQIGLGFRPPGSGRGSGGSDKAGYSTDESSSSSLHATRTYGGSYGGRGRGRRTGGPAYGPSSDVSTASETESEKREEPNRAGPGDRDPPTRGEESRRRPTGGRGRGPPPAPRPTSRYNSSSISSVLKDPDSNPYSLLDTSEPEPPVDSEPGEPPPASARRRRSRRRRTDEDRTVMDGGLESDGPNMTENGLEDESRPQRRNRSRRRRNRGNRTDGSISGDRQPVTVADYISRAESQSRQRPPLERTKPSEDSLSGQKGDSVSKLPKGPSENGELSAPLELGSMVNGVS
UniProt Q9UI10, sequence (Q9UI10 whole entry, looked up): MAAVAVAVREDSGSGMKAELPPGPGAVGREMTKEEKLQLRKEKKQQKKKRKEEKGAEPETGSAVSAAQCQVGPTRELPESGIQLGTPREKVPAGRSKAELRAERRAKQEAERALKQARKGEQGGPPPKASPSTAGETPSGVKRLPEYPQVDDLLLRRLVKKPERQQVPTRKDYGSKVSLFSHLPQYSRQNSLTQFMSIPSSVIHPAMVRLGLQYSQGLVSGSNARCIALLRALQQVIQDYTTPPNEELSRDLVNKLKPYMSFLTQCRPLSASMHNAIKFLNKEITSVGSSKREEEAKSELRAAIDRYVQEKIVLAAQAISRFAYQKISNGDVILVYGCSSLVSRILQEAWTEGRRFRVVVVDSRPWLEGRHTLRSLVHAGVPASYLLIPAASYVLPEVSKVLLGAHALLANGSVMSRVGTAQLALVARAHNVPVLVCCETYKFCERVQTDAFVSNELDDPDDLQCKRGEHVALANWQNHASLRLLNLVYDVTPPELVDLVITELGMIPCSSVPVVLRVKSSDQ
UniProt P19525, sequence (P19525 whole entry, looked up): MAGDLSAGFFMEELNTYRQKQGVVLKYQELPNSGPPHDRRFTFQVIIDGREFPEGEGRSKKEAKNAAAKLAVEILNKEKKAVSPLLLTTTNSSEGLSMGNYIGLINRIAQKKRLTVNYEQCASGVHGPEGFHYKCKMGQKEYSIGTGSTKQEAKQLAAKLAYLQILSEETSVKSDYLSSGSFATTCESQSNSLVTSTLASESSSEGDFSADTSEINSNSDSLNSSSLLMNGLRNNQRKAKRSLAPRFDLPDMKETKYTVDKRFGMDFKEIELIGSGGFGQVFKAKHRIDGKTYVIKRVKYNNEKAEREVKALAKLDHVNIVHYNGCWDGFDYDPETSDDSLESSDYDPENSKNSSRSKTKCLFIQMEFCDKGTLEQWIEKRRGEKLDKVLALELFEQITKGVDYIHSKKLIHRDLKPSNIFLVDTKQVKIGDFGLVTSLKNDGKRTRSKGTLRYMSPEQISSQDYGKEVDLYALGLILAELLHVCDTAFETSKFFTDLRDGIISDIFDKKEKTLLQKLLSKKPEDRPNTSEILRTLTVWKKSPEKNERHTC

Target	log2 fold change [1]	log2 fold change [2]	log2 fold change [3]	log2 fold change [4]	log2 fold change [5]	log2 fold change [6]	log2 fold change [7]	log2 fold change [8]	log2 fold change [9]	log2 fold change [10]	log2 fold change [11]	log2 fold change [12]	log2 fold change [13]	log2 fold change [14]	log2 fold change [15]	log2 fold change [16]	log2 fold change [17]	log2 fold change [18]	log2 fold change [19]	log2 fold change [20]
ERLIN2 (UniProt O94905)	0.164	0.016	0.005	0.002	0	0.045	-0.164	0	-0.06	0.005	-0.015	-0.091	-0.004	0.304 (active)	0.003	-0.077	0.02	0.043	-0.015	-0.114
FCHO1 (UniProt O14526)	0.027	-0.188	0.038	0.039	0.038	0.009	0.076	0.009	-0.021	0.003	-0.034	0.027	-0.072	-0.061	-0.025	-0.027	0.027	-0.039	-0.141	0.058
FKBP1A (UniProt P62942)	-0.296	0.047	0.06	0.144	0.034	0.005	-0.061	0.105	-0.076	-0.003	-0.011	-0.031	0.005	-0.814 (active)	0.074	0.266	-0.037	-0.04	-0.111	0.15
FXR2 (UniProt P51116)	0	-0.159	-0.083	-0.117	-0.018	0.06	0.064	0.017	0.013	0.012	-0.002	-0.055	-0.017	-0.022	-0.016	-0.074	0.009	0.037	0.002	0.027
GFPT1 (UniProt Q06210)	0.022	-0.075	0.011	0.01	0.012	-0.012	0.134	0.005	0.007	-0.013	-0.001	-0.026	-0.033	0.009	-0.002	-0.066	-0.013	-0.001	-0.031	0.007
GAPDH (UniProt P04406)	0.01	0.046	0	0.012	0.018	-0.045	-0.006	-0.039	-0.001	-0.026	0.005	-0.024	0.066	0.043	0.003	-0.002	-0.005	-0.031	0.055	-0.082
EEF1AKMT4 (UniProt P0DPD7)	-0.029	-0.027	0.074	0.03	0.188	0.042	0.012	0.037	0.068	0.004	-0.052	0.009	-0.012	-0.046	-0.038	0.067	-0.072	-0.038	-0.171	0.193
ECH1 (UniProt Q13011)	0.017	0.309 (active)	-0.028	0.004	-0.004	-0.033	-0.024	-0.01	0.047	-0.001	-0.035	-0.008	-0.03	-0.089	0.016	0.005	0.178	-0.008	0.091	0.028
FYB1 isoform 3 (UniProt O15117)	-0.012	-0.001	0.013	0.033	0.065	-0.005	-0.035	-0.012	-0.014	-0.029	0.045	-0.008	-0.082	0.147	0.01	-0.051	0.052	-0.007	-0.062	-0.058
GEMIN2 (UniProt O14893)	0.034	-0.053	0.001	-0.006	0.013	0.095	-0.009	-0.017	0.009	-0.1	-0.025	-0.029	0.059	-0.12	0.075	0	-0.021	-0.092	-0.053	0.139
FREM2 (UniProt Q5SZK8)	-0.114	0.068	-0.034	-0.005	-0.038	0.031	-0.022	0.098	-0.013	0.164	-0.077	0.046	-0.095	-0.318 (active)	0.06	0.172	0.104	0.07	-0.135	0.218
EIF2AK2 (UniProt P19525)	0.004	-0.099	0.091	0.049	0.083	0.087	0.153	0.003	0.029	-0.055	-0.003	0.03	0.12	-0.061	-0.036	-0.022	-0.009	0.011	-0.036	0.022
EIF2B4 isoform 2 (UniProt Q9UI10)	-0.015	-0.025	0.013	0.035	0.02	0.018	0.162	-0.014	0.016	0	-0.041	0.007	-0.037	-0.021	-0.013	-0.048	-0.01	-0.012	-0.058	0.044
EDARADD (UniProt Q8WWZ3)	-0.015	-0.003	0.019	0.009	-0.068	0.013	-0.072	-0.075	0.027	0.043	-0.037	-0.122	0.027	-0.049	0.015	0.074	0.082	0.086	0	-0.027
ECI2 (UniProt O75521)	-0.033	0.054	-0.054	-0.038	0.03	-0.006	-0.067	0.004	-0.008	0.011	-0.022	-0.017	0.032	-0.002	0.004	-0.009	0.03	0.007	-0.002	0.042
